Source: PubChem BioAssay AID687014 (The Scripps Research Institute Molecular Screening Center, 2013)
Among all 370,000 compounds or so, about 6,800 (1.8%) were called active.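 Rule for the calls: active = activation above a cutoff set at the mean of all screened compounds plus 3 SD (cut at about 10% in these data); inactive = the rest.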 The entries come from a sample that favours actives as a whole.

tested on: Nuclear hormone receptor DAF-12 (Heterodera glycines), GAL4 fusion; assay: hgDAF-12 GAL4 fusion reporter activation – cell-based, luminescence, HEK293, UAS-luciferase, primary screen (AID 687014); settings: HEK293 GAL4-hgDAF12 UAS-luciferase reporter, agonist luminescence; at 6.8 µM; stronger effect = higher value; normalized to butyrate control;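 note: 0% = DMSO wells and 100% = sodium butyrate wells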

SMILES	activation
COC(=O)C1CN(CCc2ccccc2)CCS(=O)(=O)N1Cc1cccc(Cl)c1 (configuration not stated)	-0.51% (inactive)
CN1CCN(c2ccc(NC(=O)c3ccccc3)cc2)CC1	10.5% (active)
CSc1ccc(Oc2cccc3c2S(=O)(=O)N([C@H](C)c2ccccc2)C[C@@H](COCc2ccccc2)O3)cc1C	1.48% (inactive)
COc1ccc(/C(N)=N/OC(=O)Cc2ccccc2)cc1	11.7% (active)
CC1=C(N2CCN(c3ncccn3)CC2)CCC1=O	1.9% (inactive)
Nc1nc2c(ncn2[C@@H]2O[C@H](C(=O)N[C@@H](Cc3ccccc3)C(=O)NCc3ccccc3)[C@@H](O)[C@H]2O)c(=O)[nH]1	-2.72% (inactive)
Cc1cc(C(=O)NN=C/C=C/c2ccco2)n[nH]1	-0.85% (inactive)
CC(C)(C)C(=O)c1cnc(Nc2ccccc2)s1	15.3% (active)
Cc1ccccc1NC(=O)Cn1nnc(-c2ccccc2F)n1	-1.63% (inactive)
CC(=O)Nc1cccc(C(=O)OCC(=O)NCc2cc(C)c(O)c(C)c2)c1	3.44% (inactive)
CC(=O)OCCN1CCCC12CCC(c1ccccc1)CC2 (configuration not stated)	-0.9% (inactive)
C/C(=N\Nc1ccc(Cl)nn1)c1ccccc1O	1.05% (inactive)
O=C(Nc1ccccc1)c1ccc2c(c1)OCCCO2	15.1% (active)
CCC[C@H]1C(=O)CC[C@@]23CCCN2C(=O)CCC[C@@H]13	1.6% (inactive)
c1coc(CCNc2ncnc3ccc(-c4ccc5c(c4)OCO5)cc23)c1	-2.33% (inactive)
CC(C)CSc1nnc(-c2cccnc2)n1Cc1ccccc1	0.98% (inactive)
COc1ccc(NC(=O)N2CCC(Cc3ccccc3)CC2)cc1	1.2% (inactive)
Cc1ccc(-c2csc(NCCc3nc4cc(Cl)c(Cl)cc4n3CCOCCO)n2)cc1	0.43% (inactive)
COc1ccc(OC)c(CNC(=O)Cn2nc(C)c3c(C)n(-c4ccc(C)cc4)nc3c2=O)c1	-2.32% (inactive)
O=C(NCCc1ccc(F)cc1)c1n[nH]c2ccccc12	4.51% (inactive)
COc1ccccc1CCNC(=O)C1CCN(c2nc(C)cc(C)n2)CC1	-1.32% (inactive)
COC(=O)C1=C(C)NC(=S)NC1c1ccc(OC)cc1 (configuration not stated)	0.66% (inactive)
CN(c1ccccc1)S(=O)(=O)c1ccc(C(=O)NCCc2ccccc2)cc1	4.14% (inactive)

SMILES	activation
Cc1cc(C)cc(NC(=O)N2CCC(N(C)CCC(C)C)CC2)c1	3.99% (inactive)
C/C(=N\NC(=O)c1ccoc1C)c1ccccc1O	11.5% (active)
COC(=O)Cc1nnn2c1[C@H](C)[C@H](c1ccccc1[N+](=O)[O-])OCC2	-0.34% (inactive)
COC(=O)c1cc(S(=O)(=O)N2CCN(C(=O)C3CCCO3)CC2)cn1C (configuration not stated)	-0.48% (inactive)
COc1ccnc(NC(=S)N2CCN(c3ncc(C(F)(F)F)cc3Cl)CC2)c1	2.05% (inactive)
Cc1cc(Cl)ccc1-c1nc(NCCN(C)C)nc2ccsc12	1.09% (inactive)
CC(C)CC1NC(=O)c2cc(Cl)ccc2-n2c1nc1ccccc1c2=O (configuration not stated)	-4.04% (inactive)
COC(=O)[C@]1(C#N)CC(=O)N(CC2CCCCC2)[C@@H]1c1ccccc1	1.35% (inactive)
Nc1c(C(=O)Nc2ccc3c(c2)OCCO3)nnn1Cc1ccccc1	11.1% (active)
CCC(C(=O)Nc1c(C)cccc1C)n1c(-c2cc(C)cs2)nc2ccccc21 (configuration not stated)	2.55% (inactive)
N#Cc1ccccc1OC[C@@H](O)CN1CCC(C(O)(c2ccccc2)c2ccccc2)CC1	-4.54% (inactive)
Cc1ccccc1NC(=O)C1CCN(c2ncccn2)CC1	2.53% (inactive)
O=C(CP(=O)(c1ccccc1)c1ccccc1)N1CCOCC1	1.84% (inactive)
O=C(C1CCCN1S(=O)(=O)c1ccccc1)N1CCc2ccccc2C1 (configuration not stated)	-1.43% (inactive)
Cc1ccc2nc(-c3ccccc3)c(CC3CCCCC3)n2c1	15.8% (active)
C[C@@H]1CN([C@H](C)CO)S(=O)(=O)c2ccc(C#C[C@@H](C)O)cc2O[C@@H]1CN(C)Cc1ccc(-c2ccccc2)cc1	2.28% (inactive)
O=C(N/N=C\c1ccc(Br)cc1)c1ccc(Cn2cccn2)o1	10.5% (active)
Cc1ccc(-n2c(SCC(=O)Nc3cccc4ccccc34)nnc2-c2ccccn2)cc1	-2.36% (inactive)
CC(C)(C)c1ccc(/C=C/C(=O)NCCCn2ccnc2)cc1	3.86% (inactive)
CC(c1ccc(N)cc1)c1cn(C)c2ccccc12 (configuration not stated)	-1.36% (inactive)
Cc1csc(SCC(=O)Nc2sccc2C#N)n1	17.8% (active)
CC(C)C(C)NC(=O)COc1ncnc2ccccc12 (configuration not stated)	1.57% (inactive)
CC(NC(=O)c1ccco1)C(=O)Nc1nc(-c2ccccn2)cs1 (configuration not stated)	1.66% (inactive)

SMILES	activation
O=C(CNS(=O)(=O)c1ccccc1F)N1CCN(c2ccccn2)CC1	0.61% (inactive)
Cc1nn(-c2ccc([N+](=O)[O-])cc2)c(N)c1-c1ccccc1	16.8% (active)
CC(/C=N/NC(=O)c1cc(-c2ccc3ccccc3c2)n[nH]1)=C\c1ccco1	20.6% (active)
COc1ccc(CCNC(=O)NS(=O)(=O)c2ccc(C)cc2)cc1OC	-1.2% (inactive)
CC(NC(=O)Nc1cccc([N+](=O)[O-])c1)c1ccc2c(c1)OCO2 (configuration not stated)	-1.33% (inactive)
O=C(Oc1ccc(-c2nc(-c3ccccn3)no2)cc1)c1ccccc1	10.9% (active)
COC(=O)c1c(C(=O)OC)c(-c2cccc(C)c2)n2c1CS(=O)C2 (configuration not stated)	2.79% (inactive)
COc1ccc(OC)c(NC(=O)C2CCCN2S(=O)(=O)c2ccc3c(c2)CC(C)N3C(C)=O)c1 (configuration not stated)	-2.45% (inactive)
Cc1cc(Br)ccc1NC(=S)NC1CCCC1	1.25% (inactive)
CC1CCCC(C)N1C(=O)CSc1nnnn1C1CCCC1 (configuration not stated)	3.93% (inactive)
Cn1cnc(C(F)(F)F)c1-c1ccc([N+](=O)[O-])cc1	0.97% (inactive)
O=C(OCc1ccc(-c2ccccc2)cc1)c1cccc(O)c1	7.53% (inactive)
Cc1cc(N)n2nc(-c3ccc(C(C)(C)C)cc3)cc2n1	20% (active)
c1ccc(CN=C2Nc3ccccc3CS2)nc1	15% (active)
CCOC(=O)C1=CN(Cc2ccc(Br)cc2)S(=O)(=O)N(C)C1C (configuration not stated)	0.23% (inactive)
CN(CCc1ccccc1)C(=O)Cn1nc(-c2ccccc2)ccc1=O	1.22% (inactive)
CC1CC(C)CN(CCC(=O)Nc2ccc3c(c2)CCC3)C1 (configuration not stated)	-2.86% (inactive)
CN1C[C@]2(C=C3CCCCC3n3c(=O)n(-c4ccccc4)c(=O)n32)N=C1NC(=O)c1ccccc1 (some centres not stated)	2.4% (inactive)
CC(C)c1ccc(C=NNc2ccc([N+](=O)[O-])cn2)cc1	16.8% (active)
COc1ccc(CN(CCN2CCOCC2)C(=O)c2ccc(C)cc2)cc1OC	2.69% (inactive)
CC(=O)N1CCc2cc(S(=O)(=O)NCCC(=O)N3CCCC3)ccc21	0.07% (inactive)
O=C(NCc1ccccc1)[C@H]1CCCN1C(=O)[C@H]1CCCN1C(=O)c1cc(F)cc(F)c1	-0.18% (inactive)
O=C(Nc1ccn(Cc2ccccc2)n1)c1cccc(F)c1	20% (active)

SMILES	activation
Cc1cc(N=Nc2ccc3ccccc3c2)ccc1O	15.6% (active)
O=C1CC[C@@H]2CC3(C[C@@H]4CCN1[C@H]24)Nc1cc([N+](=O)[O-])ccc1NC3=NC1CCCCC1 (some centres not stated)	0.54% (inactive)
CCOC(=O)C(=O)N(Cc1ccccc1)c1ccccc1C(=O)Nc1cc(OC)ccc1OC	-2.17% (inactive)
NC(=O)c1c(NC(=O)CSc2nnc(-c3ccco3)n2N)sc2c1CCCC2	0.59% (inactive)
COc1ccc(/C=N/NC(=O)Cn2cc(C(F)(F)F)ccc2=O)cc1	-5.01% (inactive)
COc1cc(OC)cc(-c2cc3ccc(F)cc3cn2)c1	8.86% (inactive)
Cc1cccc(NC(=O)c2cccc(C(=O)Nc3cccc(C)c3C)n2)c1C	-1.93% (inactive)
O=C(NNC(=O)c1csc(-c2cccnc2)n1)Nc1ccc(Cl)cc1	-2.54% (inactive)
Cc1ccc(S(=O)(=O)NCCC(=O)NCc2ccc(Cl)cc2)cc1C	1.13% (inactive)
COc1ccc(CSc2nnc(SCC(=O)Nc3ccccc3C(F)(F)F)s2)cc1	-0.44% (inactive)
Cc1ccc(OCCOc2cccc(/C=N/NC(N)=O)c2)cc1	5.18% (inactive)
O=C(Nc1c(Cl)c(C2CC2)nn1-c1ccccc1)C(Cl)(Cl)Cl	-2.93% (inactive)
Cc1ccnc(NC(=O)CCNS(=O)(=O)c2ccc(C)c(C)c2)c1	17.1% (active)
O/N=C(\c1ccc2c(c1)OCCO2)C1CCCCC1	-1.1% (inactive)
CNC(=O)C1CCN(S(=O)(=O)c2c(C)noc2/C=C/c2cccc(C)c2)CC1	1.09% (inactive)
Cc1c(Br)c([N+](=O)[O-])nn1CC(=O)N1CCN(Cc2ccccc2)CC1	4.33% (inactive)
Cc1ccc(-c2nc3ccccc3[nH]c2=O)cc1	10.9% (active)
CC(=O)C1(C(=O)Nc2nccs2)CC(c2ccccc2C(F)(F)F)=NO1 (configuration not stated)	0.67% (inactive)
COc1cccc(CNC(=O)CNS(=O)(=O)c2ccc3nc(C)sc3c2)c1OC	-1.09% (inactive)
O=C(c1ccc(C(F)(F)F)cc1)C1CCCN(C(=O)c2csnn2)C1 (configuration not stated)	-0.18% (inactive)
CCCCNc1cccc2c1S(=O)(=O)N[C@@H](C)CO2	0.24% (inactive)
COc1cccc(C(NC(C)=O)c2nc(-c3cnc4ccccc4c3)cs2)c1 (configuration not stated)	-1% (inactive)
CC(C)(C)C(=O)Nc1ccc(-c2cn3cccnc3n2)cc1	8.9% (inactive)
